For 19 molecules, Potency results are on record in PubChem BioAssay (NCATS).

Experiment [1] is described as follows: qHTS of pediatric cancer cell lines to identify multiple opportunities for drug repurposing: Primary screen for Saos-2 cells (AID 1347097). Note: nearly all actives have a fitted effect of over 40% in size. In a few lines: (§1)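 Following a 5-hour attachment period, cells at 500-1,000/well received compounds and were cultured for 48 hours. CellTiter-Glo was added and luminescence read to estimate viable, metabolically active cells.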
(In qHTS, concentration-response curves come from the screen itself.)

Experiment [2] in a line: qHTS of pediatric cancer cell lines to identify multiple opportunities for drug repurposing: Primary screen for NB1643 cells (AID 1347099). Note: nearly all actives have a fitted effect of over 50% in size. A digest of the protocol: as §1
Experiment [3] can be described thus: qHTS of pediatric cancer cell lines to identify multiple opportunities for drug repurposing: Primary screen for LAN-5 cells (AID 1347100). In a few lines: (§2)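 Cells (500-1,000/well) in growth media were settled 5 h at 37 degrees C, then given compounds for 48 h. Viability was read as CellTiter-Glo luminescence. Primary runs used MIPE at 11 points (0.78 nM-46 µM) and NPC at 8 points (0.59 nM-46 µM); follow-ups used 11 points.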

A short description of experiment [4]: qHTS of pediatric cancer cell lines to identify multiple opportunities for drug repurposing: Primary screen for Rh18 cells (AID 1347102). Note: nearly all actives have a fitted effect of over 65% in size. A digest of the protocol: as §2
Experiment [5] can be described thus: qHTS of pediatric cancer cell lines to identify multiple opportunities for drug repurposing: Primary screen for RD cells (AID 1347104). Note: nearly all actives have a fitted effect of over 55% in size. In a few lines:
as §1

Experiment [6] can be described thus: qHTS of pediatric cancer cell lines to identify multiple opportunities for drug repurposing: Primary screen for MG 63 (6-TG R) cells (AID 1347105). Note: nearly all actives have a fitted effect of over 50% in size. In a few lines: as §1
Experiment [7] is described as follows: qHTS of pediatric cancer cell lines to identify multiple opportunities for drug repurposing: Primary screen for SK-N-SH cells (AID 1347098). Note: nearly all actives have a fitted effect of over 65% in size. A digest of the protocol: (§3)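 Cells (500-1,000/well) rested 5 h, then received compounds for 48 h; metabolically active cells were measured by CellTiter-Glo luminescence. Final concentrations spanned up to 46 µM (MIPE, 11-point) or 0.59 nM-46 µM (NPC, 8-point) in primary screens, 11-point in follow-ups.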

Experiment [8] is described as follows: qHTS of pediatric cancer cell lines to identify multiple opportunities for drug repurposing: Primary screen for BT-12 cells (AID 1347101). Note: nearly all actives have a fitted effect of over 25% in size. In a few lines:
as §3

Experiment [9] is described as follows: qHTS of pediatric cancer cell lines to identify multiple opportunities for drug repurposing: Primary screen for OHS-50 cells (AID 1347103). Note: nearly all actives have a fitted effect of over 40% in size. A digest of the protocol: as §3

Results filed as inconclusive are left out. Calls of active or inactive are those of the source. Calls come from the whole dose curve; as a rule, active = well fitted curve in the direction sought with a large enough effect; inconclusive = small, poorly fitted or top-dose-only effect, or another doubt; inactive = no such curve, though single readings can be large; an effect the other way counts as inactive or inconclusive.
Potency is the fitted concentration of half-maximal effect.

As to `Cn1c(=O)n(-c2ccc(C(C)(C)C#N)cc2)c2c3cc(-c4cnc5ccccc5c4)ccc3ncc21`, the Potency in experiment [1] is 235 nM (active); in [3], 1660 nM (active); in experiment [4], 209 nM (active); in experiment [5], 332 nM (active); in experiment [6], 14.8 nM (active). The Potency entry in experiment [2] was “inactive”.
Consider `Cc1[nH]c2ccccc2c1CCNCc1ccc(C=CC(=O)NO)cc1`, for which the Potency was 264 nM (active) in [1]; 271 nM (active) in experiment [7]; 187 nM (active) in experiment [2]; 611 nM (active) in [8]; 93.5 nM (active) in experiment [4]; 153 nM (active) in [9]. The Potency in experiment [5] was 372 nM (active); in experiment [6] it was 469 nM (active).
For `Cc1cn(-c2cc(NC(=O)c3ccc(C)c(Nc4nccc(-c5cccnc5)n4)c3)cc(C(F)(F)F)c2)cn1`, the Potency entry in [1], in experiment [2], in [3], in [8], in [4] and in experiment [9] was “inactive” each time. Besides, in experiment [6], the Potency entry was “inactive”.
Consider `COc1cc(-c2nn(C3CCC(N4CCN(C(C)=O)CC4)CC3)c3ncnc(N)c23)ccc1NC(=O)c1cc2ccccc2n1C` (centres undefined), for which the Potency is 526 nM (active) in [1]; 3410 nM (active) in experiment [7]; 332 nM (active) in [3]; 2170 nM (active) in [9]; 662 nM (active) in [5].
`O=C(O)c1ccc2c(c1)nc(Nc1cccc(Cl)c1)c1ccncc12`: the Potency was 4690 nM (active) in experiment [1]; 2640 nM (active) in experiment [2]; 7430 nM (active) in experiment [3]; 19300 nM (active) in experiment [8]; 14800 nM (active) in experiment [4]; 3060 nM (active) in experiment [9]. Also, the Potency is 9350 nM (active) in experiment [5] and 3720 nM (active) in experiment [6].
Regarding `CC1(O)CC(c2nc(-c3ccc4ccc(-c5ccccc5)nc4c3)c3c(N)nccn23)C1` (centres undefined), the Potency is 935 nM (active) in experiment [1]; 2090 nM (active) in experiment [2]; 418 nM (active) in experiment [3]; 17200 nM (active) in experiment [8]; 590 nM (active) in experiment [5].
In the case of `CCCCOc1c(C(=O)c2c(F)cc(C)cc2F)cnc2n[nH]cc12`, the Potency was 3720 nM (active) in [1]; 2960 nM (active) in [2]; 4180 nM (active) in [3]; 6110 nM (active) in [8]; 5440 nM (active) in experiment [9]; 18700 nM (active) in [5]. Moreover, in [6], the Potency is 11800 nM (active). Besides, the Potency result in experiment [4] is “inactive”.
Take `CC(C)[C@H](C(=O)Nc1ccc(C(=O)NO)cc1)c1ccccc1`: the Potency was 1480 nM (active) in experiment [1]; 418 nM (active) in [2]; 526 nM (active) in [3]; 3060 nM (active) in [8]; 743 nM (active) in [4]; 1220 nM (active) in [9]. The Potency in [5] was 2640 nM (active).
For the molecule `CC(C)c1cc(C(=O)N2Cc3ccc(CN4CCN(C)CC4)cc3C2)c(O)cc1O`, the Potency in experiment [1] is 935 nM (active); in experiment [2], 187 nM (active); in [3], 209 nM (active); in experiment [4], 526 nM (active); in [5], 209 nM (active).
In the case of `Cc1nc(N)ncc1-c1nc(N2CCOCC2)c2sc(C(C)(C)O)cc2n1`, the Potency is 833 nM (active) in [1]; 1210 nM (active) in [7]; 469 nM (active) in [2]; 1180 nM (active) in experiment [4]; 1480 nM (active) in [5]; 296 nM (active) in experiment [6].
For `OCc1ccc(-c2ccc(-c3ccc(CO)s3)o2)s1`, the Potency result in [1], in experiment [3] and in [4] was “inactive” throughout. The Potency in experiment [2] is 26400 nM (active); in experiment [8] it was 30600 nM (active); in [6], 11800 nM (active).
For the molecule `CC(=O)Nc1nc(C)c(-c2ccc(Cl)c(S(=O)(=O)NCCO)c2)s1`, the Potency in experiment [1] was 2960 nM (active); in experiment [7], 2410 nM (active); in experiment [2] it was 3320 nM (active); in experiment [4] it was 7430 nM (active); in experiment [5] it was 4180 nM (active); in [6], 1480 nM (active).
Consider `O=C(CCCCCCC(=O)Nc1ccc([C@H]2O[C@@H](CSc3nc(-c4ccccc4)c(-c4ccccc4)o3)C[C@@H](c3ccc(CO)cc3)O2)cc1)NO`, for which the Potency entry in [1] was “inactive”. Besides, the Potency was 7430 nM (active) in experiment [2]; 8330 nM (active) in experiment [3]; 21700 nM (active) in experiment [8]; 10500 nM (active) in experiment [4]; 15300 nM (active) in experiment [9]; 16600 nM (active) in [5]. Further, the Potency in [6] is 14800 nM (active).
Take `CC(C)(O)CCc1ccc(OCc2cc(-c3cccc(OC(F)F)c3)c3ncccc3c2)cc1`: the Potency result in [1], in experiment [3], in experiment [8], in experiment [4], in experiment [5] and in experiment [6] was “inactive” each time. Moreover, the Potency in [2] was 18700 nM (active).
As to `CCc1c2c(nc3ccc(O)cc13)-c1cc3c(c(=O)n1C2)COC(=O)[C@]3(O)CC`, the Potency in experiment [1] is 18.7 nM (active); in experiment [2], 23.5 nM (active); in experiment [3] it was 1 nM (active); in experiment [8], 193 nM (active); in [4], 105 nM (active); in experiment [9] it was 8.6 nM (active). In addition, the Potency in experiment [5] is 372 nM (active); in experiment [6], 18.7 nM (active).
As for `CS(=O)(=O)N1CCN(Cc2cc3nc(-c4cccc5[nH]ncc45)nc(N4CCOCC4)c3s2)CC1`, the Potency in experiment [1] is 52.6 nM (active); in experiment [2], 833 nM (active); in [3], 1050 nM (active); in experiment [4] it was 1320 nM (active); in [5], 1050 nM (active).
On to `COc1cc2c(Oc3ccc4[nH]c(C)cc4c3F)ncnc2cc1OCCCN1CCCC1`, for which the Potency is 29600 nM (active) in experiment [1]; 7640 nM (active) in experiment [7]; 20900 nM (active) in experiment [3]; 24300 nM (active) in [8]; 18700 nM (active) in [4]; 30600 nM (active) in experiment [9]. In addition, the Potency was 26400 nM (active) in experiment [5] and 23500 nM (active) in experiment [6].
For `COc1cc2ncnc(Nc3ccc(F)c(Cl)c3)c2cc1NC(=O)C=CCN1CCCCC1`, the Potency in [1] was 16600 nM (active); in experiment [2], 14800 nM (active); in experiment [3] it was 14800 nM (active); in experiment [8], 24300 nM (active); in experiment [4], 18700 nM (active); in experiment [9] it was 7690 nM (active). Moreover, the Potency in [5] was 29600 nM (active). Moreover, the Potency entry in [6] was “inactive”.
Regarding `Nc1cc(C(F)(F)F)c(-c2cc(N3CCOCC3)nc(N3CCOCC3)n2)cn1`, the Potency was 1480 nM (active) in [1]; 296 nM (active) in experiment [2]; 469 nM (active) in [3]; 1220 nM (active) in [8]; 590 nM (active) in [4]; 153 nM (active) in experiment [9]. Besides, the Potency was 743 nM (active) in experiment [5] and 187 nM (active) in experiment [6].
